# According to PubChem BioAssay AID2057 (The Scripps Research Institute Molecular Screening Center, 2009):
# The campaign covered roughly 320,000 compounds. About 2,100 (0.66%) were called active.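 The calls were made as follows: active = inhibition above the mean inhibition of all tested compounds plus 3 SD, set per campaign (cut at about 40% in these data); inactive = the rest.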 Many of the other results were omitted from the sample, so actives are more common in it than they were.
# Target: Induced myeloid leukemia cell differentiation protein Mcl-1 (Homo sapiens) (UniProt Q07820)
# Experiment: inhibitors of MCL1 binding to BIM-BH3, primary screen, biochemical, fluorescence polarization (AID 2057);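 also: 0% = DMSO wells and 100% = unlabeled Bim-BH3 peptide control; higher means more loss of mP so more displacement of Bim peptide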
# Conditions: GST-MCL1 / FITC-Bim-BH3 fluorescence polarization; at 10.9 µM; hits give high values
# Sequence of Induced myeloid leukemia cell differentiation protein Mcl-1 (Homo sapiens) (Q07820 whole entry, looked up): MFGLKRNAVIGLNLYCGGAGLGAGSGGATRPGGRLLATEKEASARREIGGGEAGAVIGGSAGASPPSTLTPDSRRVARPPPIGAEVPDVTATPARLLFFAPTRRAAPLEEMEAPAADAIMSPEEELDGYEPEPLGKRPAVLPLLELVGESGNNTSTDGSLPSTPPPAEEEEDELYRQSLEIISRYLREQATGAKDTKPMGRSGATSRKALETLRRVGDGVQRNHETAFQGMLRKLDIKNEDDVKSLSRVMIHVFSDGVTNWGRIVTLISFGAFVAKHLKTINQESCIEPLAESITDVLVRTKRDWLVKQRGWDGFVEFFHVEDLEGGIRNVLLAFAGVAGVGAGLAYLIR
row,SMILES,inhibition
1,COC(=O)CCCC1=CC2=CC(=O)C(C)(OC(=O)c3cccs3)C(=O)C2=CN1CC1CC1 (stereo not drawn),17.1% (inactive)
2,O=C(NCCc1ccccc1)C1CCN(S(=O)(=O)c2ccc(Br)s2)CC1,-0.6% (inactive)
3,CC[C@]1(O)CC2CN(CCc3c([nH]c4ccccc34)[C@@](C(=O)OC)(c3cc4c(cc3OC)N(C=O)[C@H]3[C@@](O)(C(=O)OC)[C@H](OC(C)=O)[C@]5(CC)C=CCN6CC[C@]43[C@@H]65)C2)C1 (stereo partly drawn),20.2% (inactive)
4,COc1ccccc1NC(=O)C[n+]1ccccc1,-1.7% (inactive)
5,C=CCn1c(SCc2csc(C)n2)nc2scc(-c3ccc(C)o3)c2c1=O,-8.6% (inactive)
6,CC(Oc1ccccc1)C(=O)Nc1c2c(nn1-c1ccccc1)CS(=O)C2 (stereo not drawn),3.14% (inactive)
7,Cc1ccc(C(=O)O)cc1-c1ccc(/C=C2\SC(=O)N(CC(=O)Nc3ccc4c(c3)OCO4)C2=O)o1,56.2% (active)
8,C=CCNc1nnc(SCC(=O)N2CCCCC2)c2ccccc12,120% (active)
9,O=C(NCCCCc1ccccc1)C1CC(c2ccc([N+](=O)[O-])cc2)=NO1 (stereo not drawn),12.6% (inactive)
10,COC(=O)C(C)Sc1ccc2nnc(-c3cccc(F)c3)n2n1 (stereo not drawn),-5.54% (inactive)
11,O=C(NCCSCc1ccccc1)c1ccc(Cl)c(S(=O)(=O)N2CCOCC2)c1,1.14% (inactive)
12,CC12CCC(C(=O)N(c3cccc(Cl)c3)C1=O)C2(C)C (stereo not drawn),4.99% (inactive)
13,NC1=NC2(CCCCC2)N(c2ccc(F)cc2F)C(N)=N1,10.2% (inactive)
14,O=C(COC(=O)Cn1cnc2ccccc21)Nc1cccc2c1C(=O)c1ccccc1C2=O,155% (active)
15,COC(=O)c1sc(=S)n(-c2ccc(Cl)cc2)c1C,1.56% (inactive)
16,O=c1c2ccccc2oc2nc(C3CCCCC3)n(Cc3ccco3)c(=O)c12,2.28% (inactive)
17,Cc1ccc(NS(=O)(=O)c2ccc(F)cc2)nc1,1.22% (inactive)
18,Nc1cc(N)nc(SCC(=O)Nc2cccc(S(=O)(=O)N3CCCCC3)c2)n1,-0.58% (inactive)
19,Cc1cc(N2C(=O)C(O)=C(C(=O)c3ccc(C)o3)C2c2ccc(OCc3ccccc3)cc2)no1 (stereo not drawn),10.4% (inactive)
20,Cc1cccn2c(=O)c3cc(C(=O)NCC4CCCO4)c(=N)n(Cc4ccc(F)cc4)c3nc12 (stereo not drawn),-4.4% (inactive)

row,SMILES,inhibition
1,Oc1ccc(-c2onc3ccc(Cl)cc23)cc1,-2.01% (inactive)
2,CCCN1C2=C(C(=O)CCC2)C(c2ccc(O)c(Br)c2)C2=C1CCCC2=O,43.5% (active)
3,Cc1cccc(OCC(=O)NCC(=O)N/N=C/c2ccc(N(C)C)cc2)c1,5.85% (inactive)
4,Cc1ccc(/C=N/NC(=O)COc2ccccc2-c2ccccc2)cc1,66.9% (active)
5,CC[N+](C)(CC)CCC[n+]1c(-c2ccccc2)c2cc(N)ccc2c2ccc(N)cc21,122% (active)
6,Cc1oc2c(c1C(=O)N1CCOCC1)C(=O)c1ccccc1C2=O,-4.11% (inactive)
7,Cn1cnc2c1c(=O)n(Cc1ccccc1C#N)c(=O)n2C,2.03% (inactive)
8,Cn1cnnc1SCc1nnc(-c2ccccc2Br)o1,5.99% (inactive)
9,O=C1c2ccccc2C(=O)c2c1cccc2N1CCN(C/C=C/c2ccccc2)CC1,13.8% (inactive)
10,CCCCC(NC(=O)c1cccc(Br)c1)C(=O)O (stereo not drawn),-0.19% (inactive)
11,CCN(CC)C(=O)CC(c1ccc2c(c1)OCO2)c1c(OC)cc(OC)c2c(-c3ccccc3)cc(=O)oc12 (stereo not drawn),2.43% (inactive)
12,Fc1ccc(CNc2nc3ccccc3n3nnnc23)cc1,60.1% (active)
13,CCn1c(SCc2cc(=O)n3ccsc3n2)nc2ccccc21,8.95% (inactive)
14,CS(=O)(=O)N(CC(=O)N1CCN(c2ccc(F)cc2)CC1)C1CCCCC1,-4.24% (inactive)
15,O=C1Nc2ccccc2/C1=C/c1ccnc2ccccc12,4.28% (inactive)
16,COC(=O)c1ccc2c(c1)S(=O)(=O)NC(=NCCCN1CCOCC1)S2,-0.08% (inactive)
17,COc1ccc(N2CC(C(=O)NCCN3C(=O)S/C(=C\c4cccnc4)C3=O)CC2=O)c(OC)c1 (stereo not drawn),166% (active)
18,CCCC1OC23CCCCC2C(C#N)(C#N)C1(C#N)C(=N)O3 (stereo not drawn),95.8% (active)
19,Cc1cccc(-c2c(NC(=O)c3ccco3)oc3ccc(Cl)cc3c2=O)c1,-4.25% (inactive)
20,COCCOC(=O)c1sc(=S)n(CCOC)c1N,105% (active)

row,SMILES,inhibition
1,Cc1nc2cc(S(=O)(=O)C(F)(F)F)ccc2s1,-1.41% (inactive)
2,CC(C)N(C(=O)COC(=O)c1ccccc1C(=O)N1CCN(c2ccc(F)cc2)CC1)C(C)C,11.2% (inactive)
3,O=C(CNC(=O)c1ccc(F)cc1)c1ccccc1,-5.56% (inactive)
4,NC(=O)C1=C[C@@H](c2ccc3c(c2)OCO3)C[C@@H](OCCCCO)O1,12.6% (inactive)
5,Cc1sc(NC(=S)NC(=O)c2cccs2)nc1-c1ccc(CC(C)C)cc1,-5.44% (inactive)
6,N#CC1=C(N)C(C#N)(C#N)[C@H](c2ccsc2)[C@H]2COCC=C12,32.7% (inactive)
7,Cc1cc(OCc2cc(C(=O)NCc3cc(C(C)C)no3)no2)cc(C)c1Cl,6.88% (inactive)
8,Cc1nc2cc(NC(=O)NCc3ccccc3)ccc2o1,-6.46% (inactive)
9,CSc1c(SCc2ccccc2)cnn(Cc2ccccc2)c1=O,181% (active)
10,O=C(CSc1ncccn1)N1CCCC1,9.67% (inactive)
11,COc1cccc(NC(=S)N(CCc2c(C)[nH]c3ccccc23)Cc2ccco2)c1,4.2% (inactive)
12,Cc1c(NC(=O)C(C)OC(=O)c2c3c(nc4ccccc24)CCC(C)C3)c(=O)n(-c2ccccc2)n1C (stereo not drawn),-4.73% (inactive)
13,NS(=O)(=O)c1cccc(NC(=O)CC23CC4CC(CC(Br)(C4)C2)C3)c1,-1.18% (inactive)
14,CNC(=O)c1cccc2nc3ccccc3nc12,2.56% (inactive)
15,O=C(COC(=O)c1ncc(Cl)c(Cl)c1Cl)NC1CCS(=O)(=O)C1 (stereo not drawn),-1.74% (inactive)
16,Cc1coc2c(O)cc3c(c12)OC1(N2CCCCC2)C(=O)NCCCC31 (stereo not drawn),48.6% (active)
17,O=S(=O)([N-]c1nc2ccccc2nc1-[n+]1ccc(Cc2ccccc2)cc1)c1ccc(Br)s1,87.1% (active)
18,O=C(Cc1ccc(-n2c(=O)c3sccc3n(Cc3ccc(F)cc3)c2=O)cc1)NCc1ccco1,-2.64% (inactive)
